High-throughput results (PubChem BioAssay)
Rows were chosen to be rich in hits. Some 2.4% of all compounds tested hit in one or more screens of this group.
ADAM17 inh: ADAM17 inhibitors, primary screen, biochemical, QFRET | Disintegrin and metalloproteinase domain-containing protein 17 (Homo sapiens), P78536 | recombinant ADAM17, EDANS/DABCYL FRET peptide cleavage | inhibition, % at 6.95 µM | 370,000 compounds, 0.83% hits | AID 720648, 2013;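 active = inhibition above the mean of compounds lying between control limits plus 3 SD, set per campaign, cut at about 8.5% in these data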;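 note: 0% = DMSO-only wells as the low control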
A3A deaminase: APOBEC3A ssDNA deaminase inhibitors, primary screen, selectivity assay for APOBEC3G inhibitor project, biochemical, FAM/TAMRA oligo cleavage fluorescence | recombinant A3A, FAM/TAMRA ssDNA deamination fluorescence | inhibition, % at 20 µM | 330,000 compounds, 0.41% hits;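 active = at least 40% inhibition at 20 µM here, with at most 30% in a related deaminase screen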;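 note: plate controls were A3A with DMSO for no effect and wells lacking A3A enzyme for full effect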
NRP1-CendR mod: modulators of CendR peptide binding to NRP-1, primary screen, biochemical, fluorescence polarization, uHTS. Neuropilin-1 (Homo sapiens), O14786. FAM-RPARPAR peptide binding to NRP-1. inhibition, % at 25 µM. 360,000 compounds, 0.85% hits. AID 602438, 2012;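 active = inhibition or corrected inhibition above about 18%, plus a signal ratio from 0.5 to 1.5, limit read from the data, passing the limit was not always enough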
Target sequence (O14786 whole entry, looked up): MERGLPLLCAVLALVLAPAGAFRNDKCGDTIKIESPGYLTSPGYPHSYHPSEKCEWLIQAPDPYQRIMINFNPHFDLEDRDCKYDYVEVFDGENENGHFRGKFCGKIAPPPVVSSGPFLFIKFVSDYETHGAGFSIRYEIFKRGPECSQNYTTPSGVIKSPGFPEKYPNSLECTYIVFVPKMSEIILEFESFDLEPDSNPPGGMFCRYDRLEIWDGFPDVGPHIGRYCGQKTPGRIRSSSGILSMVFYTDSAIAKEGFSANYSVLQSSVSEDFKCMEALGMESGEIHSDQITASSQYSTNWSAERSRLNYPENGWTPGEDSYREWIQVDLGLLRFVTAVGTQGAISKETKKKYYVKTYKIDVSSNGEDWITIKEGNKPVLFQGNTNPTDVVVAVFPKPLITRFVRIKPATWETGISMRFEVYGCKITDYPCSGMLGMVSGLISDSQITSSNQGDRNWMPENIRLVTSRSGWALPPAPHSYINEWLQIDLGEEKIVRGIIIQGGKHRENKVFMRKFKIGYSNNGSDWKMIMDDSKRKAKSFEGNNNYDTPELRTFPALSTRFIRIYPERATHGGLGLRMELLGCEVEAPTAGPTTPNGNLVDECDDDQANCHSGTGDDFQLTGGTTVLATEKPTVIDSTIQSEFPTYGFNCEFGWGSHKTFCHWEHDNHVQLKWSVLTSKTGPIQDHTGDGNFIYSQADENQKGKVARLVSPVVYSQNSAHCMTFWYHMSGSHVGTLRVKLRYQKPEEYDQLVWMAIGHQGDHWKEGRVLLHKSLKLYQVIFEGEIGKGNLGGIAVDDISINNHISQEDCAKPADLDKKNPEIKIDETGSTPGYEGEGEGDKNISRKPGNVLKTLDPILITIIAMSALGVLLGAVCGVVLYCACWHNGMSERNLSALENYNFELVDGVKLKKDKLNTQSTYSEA
APOBEC3G inh: APOBEC3G DNA deaminase inhibitors, primary screen, biochemical, fluorescence, single-stranded DNA substrate, uHTS; recombinant A3G, ssDNA deamination FAM/TAMRA fluorescence; AID 493012, 2011; DNA dC->dU-editing enzyme APOBEC-3G (Homo sapiens), Q9HC16; inhibition, % at 20 µM; 330,000 compounds, 0.28% hits;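 active = inhibition of at least 40% at 20 µM, with no more than 30% in the related APOBEC3A deaminase screen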;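 note: plate controls were DMSO wells with A3G for no effect and wells lacking A3G enzyme for full effect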
ADAM10 inh: human ADAM10 inhibitors, primary screen, biochemical, QFRET, HTS. recombinant ADAM10, EDANS/DABCYL FRET peptide cleavage, 3 h. inhibition, % at 7 µM. 370,000 compounds, 0.62% hits;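 active = inhibition above a per-campaign cutoff equal to the mean of compounds falling between control-based bounds plus 3 SD, cut at about 20% in these data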;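 note: 0% = DMSO wells while the 100% control is not disclosed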
ADAM10 counter: ADAM10 inhibitors, counter-screen for ADAM17 exosite inhibitor project, biochemical, FRET, human ADAM10 | AID 743256, 2014 | 2,900 compounds, 47% hits | inhibition, % at 6.95 µM | shares compounds with ADAM17 inh | recombinant ADAM10, EDANS/DABCYL FRET peptide cleavage, 3 h;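 active = mean inhibition over the triplicate runs exceeds the activity threshold set in the earlier primary screen, cut at about 20% in these data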;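 note: 0% = DMSO wells and 100% = marimastat wells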
ADAM17 confirm: ADAM17 inhibitors, hit retest, confirmation, biochemical, QFRET peptide cleavage | shares compounds with ADAM17 inh | recombinant ADAM17, EDANS/DABCYL QFRET peptide cleavage | inhibition, % at 6.95 µM | 2,900 compounds, 65% hits | AID 743257, 2014;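 active = mean inhibition across replicates above the hit cutoff set in the primary screen, cut at about 8.5% in these data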;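 note: 0% = DMSO wells and 100% = marimastat wells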
Numbers without * were called inactive; x = no result given; ! = not active in a repeat.

SMILES | ADAM17 inh | A3A deaminase | NRP1-CendR mod | APOBEC3G inh | ADAM10 inh | ADAM10 counter | ADAM17 confirm
CCOC(=O)[C@]12CCCC3=C1N(CCC3)C(=O)[C@@H](CC(=O)NCc1ccc(C)o1)C2 | 1 | x | x | x | 1 | x | x
O=C1C2C(c3ccccc3)C=CC(c3ccccc3)C2C(=O)N1c1ccncc1 (centres undefined) | -2 | 4 | 7 | 5 | 3 | x | x
CCOc1cc(N2CCOCC2)c(OCC)cc1NC(=O)c1cc(S(=O)(=O)N2CCOCC2)ccc1Cl | -3 | 2 | -14 | -6 | -4 | x | x
CC(=O)NS(=O)(=O)c1ccc(NC(=O)C(Sc2ccccc2)c2ccccc2)cc1 (centres undefined) | 3 | 1 | 1 | 4 | 4 | x | x
C=CCN1C(=O)[C@@H](CC(=O)NCc2cccc3ccccc23)[C@]2(C(=O)OCC)CCCCC/C=C/12 | 11* | x | x | x | 8 | 8 | 5
Cc1sc2nc(SCC(=O)OC(C)C)n(C)c(=O)c2c1C | 15* | x | -8 | x | -5 | -6 | -1
CCOC(=O)c1ccc(N2C(=O)c3n[nH]c(C)c3C2c2ccc(OC)cc2OC)cc1 (centres undefined) | 8.7* | -1 | 7 | -8 | 17 | 16 | 10*
C=CC[C@H](CC(=O)N[C@H](CO)Cc1ccccc1)C(=O)N[C@H](COC(=O)[C@@H](CC=C)CC(=O)OC(C)(C)C)Cc1c[nH]c2ccccc12 | 14* | 3 | -15 | 5 | 16 | 27* | 15*
CC(=O)Nc1sc2c(c1-c1cc3ccccc3o1)CCNC2 | -11 | x | x | x | -28 | x | x
Cc1c(Cc2ccc3c(c2)OCO3)sc(NC(=O)c2cccc3ccccc23)c1C(N)=O | 2 | -1 | -19 | 13 | -5 | x | x
CCCCN1C[C@H](c2ccc(OC)cc2)[C@@H](CC(=O)Nc2ccc(Br)cc2)C1=O | 14* | x | -8 | x | 10 | 4 | 4
C[C@H](c1ccccc1)N1C[C@H](COCc2ccccc2)Oc2cc(N3CC[C@@H](O)C3)ccc2S1(=O)=O | 9.8* | x | 4 | x | 13 | 29* | 15*
C=C(C)C#CCNCc1ccccc1 | -4 | x | x | x | -6 | x | x
COC(=O)C1CCC(CNC(=O)C(Cc2ccc3c(c2)OCO3)NC(C)=O)CC1 (centres undefined) | 4 | x | x | x | -4 | x | x
C#CCNC(=O)C[C@H]1C[C@@]2(C(=O)OC)C(=C[C@H](C(C)(C)C)O[C@@H]2C)N(Cc2ccc3c(c2)OCO3)C1=O | 1 | x | x | x | -11 | x | x
CCNC(=O)COC(=O)COc1ccc(Cl)cc1C | -1 | -4 | -10 | -6 | -9 | x | x
CC(C)(C)C1=Nn2c(nnc2-c2ccc(C(C)(C)C)cc2)SC1 | -2 | x | x | x | 0 | x | x
O=C(Nc1cc(S(=O)(=O)N2CCOCC2)ccc1N1CCCC1)c1ccc(Cl)cc1 | -2 | 0 | 2 | 21 | -4 | x | x
CN1CC(c2ccccc2)C2(SC(=S)N(Cc3ccco3)C2=O)C12C(=O)Nc1ccccc12 (centres undefined) | 10* | -2 | 5 | -7 | 26* | 37* | 24*
CCOC(=O)N[C@H](C(=O)N1CCC[C@H]1C(=O)NCCc1ccccc1Cl)C1CCCCC1 | -1 | x | x | x | -4 | x | x
Cc1ccc(S(=O)(=O)N2CC3(O)CN(C(=O)OC(C)C)N(C(=O)OC(C)C)CC3(OC(=O)Nc3cccs3)C2)cc1 (centres undefined) | 9.4* | x | 2 | x | 19 | 31* | 13*
CC1(C)CC(=O)N(CC(=O)N2CCN(c3cccc(C(F)(F)F)c3)CC2)c2ccccc2S1(=O)=O | -3 | x | x | x | -10 | x | x
O=C1c2cccc3c([N+](=O)[O-])ccc(c23)C(=O)N1CCc1ccccn1 | -1 | 0 | -11 | -1 | -1 | x | x
CCc1ccc(-n2ncc(Cl)c(Oc3ccc(OC)cc3)c2=O)cc1 | 1 | x | x | x | 7 | x | x
COc1cc2c(cc1OC)C(=O)C(c1ccc3c(c1)OCO3)CC2 (centres undefined) | 1 | x | 3 | x | -6 | x | x
SMILES | ADAM17 inh | A3A deaminase | NRP1-CendR mod | APOBEC3G inh | ADAM10 inh | ADAM10 counter | ADAM17 confirm
C/C(=N\NC(=S)NCc1ccccc1)c1ccc2ccccc2c1OC(F)F | 12* | 1 | 24 | -2 | 18 | 4 | 8
COc1ccccc1N=C1SCC(=O)N1Cc1ccco1 | 8.9* | -1 | 7 | -4 | -2 | 5 | 4
CCOC(=O)C1=C(C)NC(C)=C(C(=O)OCC)C1c1ccc([N+](=O)[O-])s1 | 9.2*! | 1 | 10 | -6 | -6 | 24* | 12*
COc1ccc(Cc2nnc(N/N=C/c3ccc(O)cc3)[nH]c2=O)cc1OC | 9.3* | -6 | 3 | -5 | 9 | 3 | 5
CN(C(=O)COC(=O)c1ccccc1SCC(=O)N1CCCC1)C1CCS(=O)(=O)C1 (centres undefined) | 9.0* | 7 | 20* | 0 | 16 | -12 | 0
O=C(COC(=O)c1cccc(NS(=O)(=O)/C=C/c2ccccc2)c1)Nc1ccccc1OC(F)F | 9.9* | -1 | 4 | -2 | 15 | 18 | 15*
COc1ccc(C2=CC(c3sccc3C)n3nnnc3N2)cc1 (centres undefined) | -50 | -2 | 8 | -3 | -121 | x | x
Cc1onc(-c2ccccc2)c1CNC(=O)Nc1ccc(C(F)(F)F)cc1 | 9.1* | 5 | -7 | 9 | 18 | 27* | 16*
CCn1nc(C)c(C(=O)Nc2cc(Oc3ccc(Cl)cc3)cc([N+](=O)[O-])c2)c1C | 13* | 2 | 10 | -2 | 15 | 39* | 18*
COC(=O)c1ccc(CCc2cc(O)c(Br)cc2O)cc1 | 8.9* | x | -14 | x | 0 | -2 | -1
Cc1ccc(S(=O)(=O)Nc2cc(Cl)c(O)c3ncccc23)cc1 | 14* | -5 | 4 | 4 | 11 | 8 | 17*
CC(C)(C)NS(=O)(=O)c1ccc(CCC(=O)NCc2ccc3c(c2)OCO3)cc1 | 9.0* | 3 | 16 | -2 | 5 | 8 | 7
